About 7,900 targets were measured; listed, in parts, are those with a hit and a random draw of the rest. About 0.6% of all pairs of compound and target were hits. Unmarked numbers belong to inactive results.
How the values were obtained:
Experiment in all cases: log2 fold change, soluble protein after heating vs DMSO (PISA); higher = thermal stabilisation; K562 cells, 10 uM, 30 min; active = over 0.2 and 3.5 SD of the protein, either way, in both replicates (recomputed)
crizotinib = compound: C[C@@H](Oc1cc(-c2cnn(C3CCNCC3)c2)cnc1N)c1c(Cl)ccc(F)c1Cl [crizotinib]
Method in brief: (§1)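 Soluble protein was quantified by TMTpro 16plex LC-MS/MS after channel sums were equalised. It was obtained as the supernatant after 21,000xg for 90 min from pooled aliquots of K562 cells (2×10^6 cells/mL, 10 μM compound, 30 min) heated for 3 min across 48°C-58°C and extracted in PBS with 0.5% NP-40 at 4°C. Thermal stability values are relative to control samples and come from duplicates. They are given as log2 fold changes.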

[1] = compound: C[C@@H]1COCCN1C2=NC(=NC(=C2)C3(CC3)S(=O)(=O)C)C4=C5C=CNC5=CC=C4
Method in brief: as §1

[2] = compound: C[C@H](C1=CC=C(C=C1)C(=O)NC2=C3C=CNC3=NC=C2)N
Method in brief: as §1

duvelisib = compound: C[C@H](Nc1ncnc2nc[nH]c12)c1cc2cccc(Cl)c2c(=O)n1-c1ccccc1 [duvelisib]
Method in brief: as §1

gandotinib = compound: Cc1cc(Nc2cc(CN3CCOCC3)c3nc(C)c(Cc4ccc(Cl)cc4F)n3n2)n[nH]1 [gandotinib]
Method in brief: as §1

tozasertib = compound: Cc1cc(Nc2cc(N3CCN(C)CC3)nc(Sc3ccc(NC(=O)C4CC4)cc3)n2)n[nH]1 [tozasertib]
Method in brief: as §1

[3] = compound: Cc1cc(SCc2sc(-c3ccc(C(F)(F)F)cc3)nc2C)ccc1OCC(=O)O
Method in brief: as §1

doramapimod = compound: Cc1ccc(-n2nc(C(C)(C)C)cc2NC(=O)Nc2ccc(OCCN3CCOCC3)c3ccccc23)cc1 [doramapimod]
Method in brief: as §1

ispinesib = compound: Cc1ccc(C(=O)N(CCCN)[C@@H](c2nc3cc(Cl)ccc3c(=O)n2Cc2ccccc2)C(C)C)cc1 [ispinesib]
Method in brief: as §1

[4] = compound: CS(=O)(=O)c1ccc(-c2cnc(N)c(C(=O)Nc3ccccc3)n2)cc1
Method in brief: as §1

UniProt Q9HCU9, sequence (Q9HCU9 whole entry, looked up): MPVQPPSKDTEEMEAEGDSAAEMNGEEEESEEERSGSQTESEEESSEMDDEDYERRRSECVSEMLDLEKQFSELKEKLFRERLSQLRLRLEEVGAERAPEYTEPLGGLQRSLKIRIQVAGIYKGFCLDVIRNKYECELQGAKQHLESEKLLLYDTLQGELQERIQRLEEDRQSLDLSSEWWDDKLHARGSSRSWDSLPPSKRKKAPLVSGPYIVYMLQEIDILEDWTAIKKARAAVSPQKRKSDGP
UniProt Q9UNK9, sequence (Q9UNK9 whole entry, looked up): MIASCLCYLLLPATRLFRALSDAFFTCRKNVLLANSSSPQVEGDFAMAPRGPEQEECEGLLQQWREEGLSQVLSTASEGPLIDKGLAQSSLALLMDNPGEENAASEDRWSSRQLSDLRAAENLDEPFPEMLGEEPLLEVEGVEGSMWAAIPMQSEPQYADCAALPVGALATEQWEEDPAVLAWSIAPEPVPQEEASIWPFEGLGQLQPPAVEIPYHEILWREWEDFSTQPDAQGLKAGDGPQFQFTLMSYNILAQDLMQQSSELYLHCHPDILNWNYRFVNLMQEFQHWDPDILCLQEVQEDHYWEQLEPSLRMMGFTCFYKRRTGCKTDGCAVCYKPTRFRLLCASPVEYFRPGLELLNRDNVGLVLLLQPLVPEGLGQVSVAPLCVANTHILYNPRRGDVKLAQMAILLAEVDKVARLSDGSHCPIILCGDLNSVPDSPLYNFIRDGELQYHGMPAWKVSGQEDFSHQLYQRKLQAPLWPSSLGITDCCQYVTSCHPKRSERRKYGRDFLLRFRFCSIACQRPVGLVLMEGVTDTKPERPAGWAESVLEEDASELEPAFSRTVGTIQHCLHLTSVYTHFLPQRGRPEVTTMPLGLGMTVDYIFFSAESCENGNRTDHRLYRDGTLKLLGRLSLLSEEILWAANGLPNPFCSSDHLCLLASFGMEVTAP
UniProt Q9H7T9, sequence (Q9H7T9 whole entry, looked up): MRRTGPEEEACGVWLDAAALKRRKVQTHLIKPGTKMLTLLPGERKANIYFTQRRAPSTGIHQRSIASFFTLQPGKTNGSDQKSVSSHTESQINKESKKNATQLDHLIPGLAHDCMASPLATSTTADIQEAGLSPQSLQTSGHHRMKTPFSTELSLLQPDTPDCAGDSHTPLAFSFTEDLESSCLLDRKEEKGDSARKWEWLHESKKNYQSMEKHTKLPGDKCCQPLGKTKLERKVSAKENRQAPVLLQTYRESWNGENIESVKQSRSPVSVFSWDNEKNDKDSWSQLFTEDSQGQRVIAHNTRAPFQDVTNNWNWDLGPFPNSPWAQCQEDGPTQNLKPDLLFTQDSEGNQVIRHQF
UniProt Q9UQB8, sequence (Q9UQB8 whole entry, looked up): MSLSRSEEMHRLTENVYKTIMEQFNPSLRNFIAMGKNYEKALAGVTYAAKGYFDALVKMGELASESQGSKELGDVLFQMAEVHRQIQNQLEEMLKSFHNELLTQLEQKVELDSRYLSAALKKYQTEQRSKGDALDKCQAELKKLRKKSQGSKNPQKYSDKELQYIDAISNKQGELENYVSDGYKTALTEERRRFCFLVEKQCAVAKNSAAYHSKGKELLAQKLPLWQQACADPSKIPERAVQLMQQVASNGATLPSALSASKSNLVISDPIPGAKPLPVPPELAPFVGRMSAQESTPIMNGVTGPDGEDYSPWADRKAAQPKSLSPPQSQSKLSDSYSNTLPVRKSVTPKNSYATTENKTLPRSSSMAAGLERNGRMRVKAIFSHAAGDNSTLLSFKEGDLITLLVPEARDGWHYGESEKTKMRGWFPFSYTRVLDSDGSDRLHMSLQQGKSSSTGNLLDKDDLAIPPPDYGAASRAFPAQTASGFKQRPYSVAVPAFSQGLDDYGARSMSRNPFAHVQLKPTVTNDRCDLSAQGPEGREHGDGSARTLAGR
UniProt P18846, sequence (P18846 whole entry, looked up): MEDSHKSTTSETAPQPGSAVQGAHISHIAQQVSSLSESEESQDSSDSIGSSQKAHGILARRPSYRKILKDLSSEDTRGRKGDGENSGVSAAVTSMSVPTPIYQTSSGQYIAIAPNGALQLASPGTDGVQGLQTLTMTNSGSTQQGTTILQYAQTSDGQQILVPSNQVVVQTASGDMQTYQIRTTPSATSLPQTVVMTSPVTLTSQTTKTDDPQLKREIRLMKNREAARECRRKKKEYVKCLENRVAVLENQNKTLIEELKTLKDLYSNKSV
UniProt Q04771, sequence (Q04771 whole entry, looked up): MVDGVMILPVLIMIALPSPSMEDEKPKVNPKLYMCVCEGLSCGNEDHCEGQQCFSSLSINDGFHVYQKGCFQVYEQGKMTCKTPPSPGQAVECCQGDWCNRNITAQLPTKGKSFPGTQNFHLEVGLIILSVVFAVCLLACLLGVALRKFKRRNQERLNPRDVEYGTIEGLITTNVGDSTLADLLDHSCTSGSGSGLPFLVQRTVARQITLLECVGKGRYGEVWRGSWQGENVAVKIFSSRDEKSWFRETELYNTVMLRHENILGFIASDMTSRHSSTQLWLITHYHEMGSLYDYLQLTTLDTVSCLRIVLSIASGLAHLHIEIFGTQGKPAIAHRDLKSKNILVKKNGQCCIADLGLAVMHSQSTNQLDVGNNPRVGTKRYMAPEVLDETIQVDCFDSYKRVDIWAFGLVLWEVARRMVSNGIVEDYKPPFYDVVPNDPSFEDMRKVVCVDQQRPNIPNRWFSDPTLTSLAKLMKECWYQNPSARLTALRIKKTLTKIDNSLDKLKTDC
UniProt P49189, sequence (P49189 whole entry, looked up): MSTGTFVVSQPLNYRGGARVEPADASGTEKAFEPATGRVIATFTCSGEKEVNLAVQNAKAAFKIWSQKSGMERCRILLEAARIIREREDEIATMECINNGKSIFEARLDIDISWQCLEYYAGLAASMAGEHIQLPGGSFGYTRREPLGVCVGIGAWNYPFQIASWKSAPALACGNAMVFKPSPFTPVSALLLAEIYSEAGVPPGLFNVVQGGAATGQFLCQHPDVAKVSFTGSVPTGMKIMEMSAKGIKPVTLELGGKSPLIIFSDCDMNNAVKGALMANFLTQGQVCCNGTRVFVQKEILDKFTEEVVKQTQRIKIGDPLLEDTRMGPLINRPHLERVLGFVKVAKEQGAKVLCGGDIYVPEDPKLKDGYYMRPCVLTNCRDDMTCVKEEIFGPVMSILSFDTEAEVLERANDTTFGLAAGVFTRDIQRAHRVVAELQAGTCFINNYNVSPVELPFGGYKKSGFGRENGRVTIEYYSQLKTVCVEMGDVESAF
UniProt Q9BUT1, sequence (Q9BUT1 whole entry, looked up): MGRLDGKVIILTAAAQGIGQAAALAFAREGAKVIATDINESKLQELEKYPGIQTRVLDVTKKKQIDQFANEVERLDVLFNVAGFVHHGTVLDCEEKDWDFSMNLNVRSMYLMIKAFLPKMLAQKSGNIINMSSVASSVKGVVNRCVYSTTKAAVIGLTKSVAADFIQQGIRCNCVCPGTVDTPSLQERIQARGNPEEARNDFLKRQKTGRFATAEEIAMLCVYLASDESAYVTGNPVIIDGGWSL
UniProt P54252, sequence (P54252 whole entry, looked up): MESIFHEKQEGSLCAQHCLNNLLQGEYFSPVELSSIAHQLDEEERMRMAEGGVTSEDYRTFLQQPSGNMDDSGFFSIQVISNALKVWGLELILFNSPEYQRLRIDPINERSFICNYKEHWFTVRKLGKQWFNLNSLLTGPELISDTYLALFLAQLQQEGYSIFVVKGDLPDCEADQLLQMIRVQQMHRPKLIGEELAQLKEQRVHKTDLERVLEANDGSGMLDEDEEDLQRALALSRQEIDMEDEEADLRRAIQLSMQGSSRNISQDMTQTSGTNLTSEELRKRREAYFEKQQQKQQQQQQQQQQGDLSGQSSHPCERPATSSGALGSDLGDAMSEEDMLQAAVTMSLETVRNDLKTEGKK
UniProt Q562R1, sequence (Q562R1 whole entry, looked up): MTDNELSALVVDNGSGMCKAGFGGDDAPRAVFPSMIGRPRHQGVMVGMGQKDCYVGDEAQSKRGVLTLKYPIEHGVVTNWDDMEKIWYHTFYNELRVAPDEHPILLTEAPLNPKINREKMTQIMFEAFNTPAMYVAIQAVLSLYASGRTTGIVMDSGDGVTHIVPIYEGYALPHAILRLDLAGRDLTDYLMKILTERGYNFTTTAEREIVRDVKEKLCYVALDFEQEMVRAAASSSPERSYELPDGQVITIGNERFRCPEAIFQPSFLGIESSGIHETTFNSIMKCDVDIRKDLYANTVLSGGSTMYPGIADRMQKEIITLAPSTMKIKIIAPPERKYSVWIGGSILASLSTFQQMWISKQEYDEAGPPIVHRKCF
UniProt Q15059, sequence (Q15059 whole entry, looked up): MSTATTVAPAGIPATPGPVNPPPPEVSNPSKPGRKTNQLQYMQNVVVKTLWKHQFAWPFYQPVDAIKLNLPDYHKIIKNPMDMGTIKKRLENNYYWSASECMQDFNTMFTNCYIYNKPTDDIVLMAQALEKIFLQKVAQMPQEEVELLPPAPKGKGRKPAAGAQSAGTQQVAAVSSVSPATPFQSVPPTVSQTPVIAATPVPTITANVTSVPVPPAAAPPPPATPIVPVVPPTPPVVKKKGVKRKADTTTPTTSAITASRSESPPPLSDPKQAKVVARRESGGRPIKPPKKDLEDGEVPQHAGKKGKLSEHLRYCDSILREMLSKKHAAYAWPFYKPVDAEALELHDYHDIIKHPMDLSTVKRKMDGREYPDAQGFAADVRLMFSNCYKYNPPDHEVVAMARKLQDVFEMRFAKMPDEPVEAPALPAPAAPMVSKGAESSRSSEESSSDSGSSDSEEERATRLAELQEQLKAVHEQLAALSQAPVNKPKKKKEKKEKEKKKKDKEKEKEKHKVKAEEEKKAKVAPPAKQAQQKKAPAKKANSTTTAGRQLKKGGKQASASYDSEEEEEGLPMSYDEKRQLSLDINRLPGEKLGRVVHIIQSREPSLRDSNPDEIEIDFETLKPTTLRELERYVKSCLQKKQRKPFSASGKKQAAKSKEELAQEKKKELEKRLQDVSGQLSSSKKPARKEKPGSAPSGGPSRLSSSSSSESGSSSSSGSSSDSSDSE

| Target | log2 fold change (crizotinib) | log2 fold change [1] | log2 fold change [2] | log2 fold change (duvelisib) | log2 fold change (gandotinib) | log2 fold change (tozasertib) | log2 fold change [3] | log2 fold change (doramapimod) | log2 fold change (ispinesib) | log2 fold change [4] |
| --- | --- | --- | --- | --- | --- | --- | --- | --- | --- | --- |
| ABHD11 (UniProt Q8NFV4) | 0.149 | 0.309 (active) | 0.057 | 0.144 | 0.389 (active) | -0.039 | -0.003 | 0.028 | 0.029 |  |
| BTBD6 (UniProt Q96KE9) |  | 0.033 | -0.308 | 0.125 | 0.64 | -0.105 | -0.061 |  | 0.209 | 0.117 |
| ALDH2 isoform 2 (UniProt P05091) |  | 0.244 |  |  | -0.027 | -0.224 |  |  | -0.214 | 0.209 |
| ALDH9A1 (UniProt P49189) |  | 0.061 | -0.116 | 0.002 | 0.356 (active) | -0.052 | 0.045 |  | -0.243 | 0.084 |
| ACSL6 isoform 1 (UniProt Q9UKU0) |  | 0.164 |  | -0.068 | -0.145 | -0.052 | 0.157 |  | -0.198 | -0.055 |
| ACTBL2 (UniProt Q562R1) |  | -0.005 |  | -0.091 | -0.828 |  | -0.299 |  | -0.307 | -0.022 |
| BRMS1 (UniProt Q9HCU9) |  | -0.034 |  | 0.049 | -0.174 | -0.094 | -0.046 |  |  |  |
| ATXN7L3 isoform 2 (UniProt Q14CW9) | -0.043 |  |  |  |  |  |  | 0.169 | -0.007 | 0.001 |
| ALG14 (UniProt Q96F25) | -0.034 | -0.117 | -0.042 | 0.01 | -0.798 (active) | -0.134 | -0.002 | -0.038 | -0.018 |  |
| BRD4 (UniProt O60885) |  | 0.288 | -0.009 | 0.207 | -0.034 | 0.033 | -0.044 |  | -0.022 | 0.081 |
| BDH2 (UniProt Q9BUT1) | 0.243 |  | -0.215 | -0.01 | 0.011 |  | 0.067 | -0.053 | 0.053 | 0.035 |
| ADD2 isoform 9 (UniProt P35612) |  |  |  |  |  |  |  |  | 0.04 | -0.067 |
| AUNIP isoform 2 (UniProt Q9H7T9) |  |  | -0.007 | 0.157 |  | -0.203 | 0.056 |  |  | 0.117 |
| BAIAP2 isoform 4 (UniProt Q9UQB8) |  |  | 0.29 |  |  | 0.042 |  |  |  | -0.112 |
| ARHGAP4 isoform 2 (UniProt P98171) |  |  | 0.212 | -0.202 |  | 0.105 | 0.131 |  | -0.111 | 0.023 |
| AARSD1 (UniProt Q9BTE6) | -0.036 |  | 0.033 | -0.258 |  |  | 0.026 | -0.096 |  |  |
| ANK2 (UniProt Q01484) | 0.062 |  | -0.005 | 0.21 | -0.092 | 0.011 | 0.089 | 0.055 | -0.188 | 0.066 |
| ATF1 (UniProt P18846) |  | 0.017 | 0.073 |  | 0.067 | 0.113 |  |  |  | -0.004 |
| ATXN3 isoform 1 (UniProt P54252) | -0.028 |  | 0.076 |  | -0.028 | -0.163 |  | 0.087 | -0.043 |  |
| ACTR3B (UniProt Q9P1U1) | -0.005 |  |  |  | 0.024 | -0.02 |  | 0.158 | -0.069 |  |
| BRD3 (UniProt Q15059) | 0.109 |  | -0.02 | 0.193 | -0.081 | -0.027 | -0.037 | -0.083 | -0.03 | 0.117 |
| ACVR1 (UniProt Q04771) |  | 0.04 | 0.642 (active) | 0.074 | 0.109 | 0.014 | -0.061 |  |  | 0.38 |
| ANGEL1 (UniProt Q9UNK9) | -0.058 |  |  |  |  | -0.077 |  | -0.028 | 0.27 |  |
| BAP18 isoform 3 (UniProt Q8IXM2) |  |  |  |  | 0.147 | 0.012 |  |  |  |  |
| AIF1 (UniProt P55008) |  | 0.11 |  |  |  |  |  |  | -0.317 | 0.008 |
| AKNA (UniProt Q7Z591) |  |  | -0.02 |  |  |  |  |  |  | -0.015 |
| BRAF, A0A2R8Y8E0 | 0.262 |  |  |  |  | 0.248 |  | -0.757 (active) | -0.223 |  |

From the supplement of paper PMC10849652
